# An excerpt weighted towards active compounds, which were near 4.3% of everything screened.
# CF NFkB inh: blocks PAF-induced NF-kB reporter in cystic fibrosis cells | KKLEB NF-kB-GFP reporter, GFP fluorescence overnight | inhibition, % at 5 µM | 0.86% of 360,000 active | AID 588850;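 active means at least 50% inhibition at 5 µM, scaled per plate between neutral and stimulator controls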;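 further: PAF is a Pseudomonas aeruginosa culture filtrate used as stimulus; plate controls were PAF-stimulated DMSO wells for no effect and unstimulated DMSO wells for full effect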
# KKLEB tox: CF airway cell cytotoxicity counter-screen; activity change (cytotoxicity), % at 5 µM; AID 602141; KKLEB CF airway cells viability, ATPlite luminescence, overnight; stronger effect = lower value; cells stimulated with P. aeruginosa culture filtrate; 0.36% of 360,000 active;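 active means corrected activity change at or below -50% at 5 µM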
# HIF-2a inh: blocks HIF-2a reporter activity; AID 624352; 786-0 RCC cells HIF-2a reporter, luciferase luminescence, overnight; 0.72% of 360,000 active; inhibition, % at 18.8 µM;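 active means inhibition of the luminescence signal of 40% or more relative to plate controls, in a single-dose primary screen at 18.75 µM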
# TRPM1 prom inh: reduces MITF-dependent TRPM1 promoter luciferase signal | AID 488899 | 0.83% of 330,000 active | inhibition, % at 12.5 µM | SK-MEL-5 TRPM1 promoter luciferase, 24 h;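 active means mean inhibition across replicates of 60% or more, whatever share of single replicates reaches that level; inconclusive means some that reach 60%, reason not given; inactive means mean inhibition across replicates below 60%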
# CHOP inh: CHOP inhibition in unfolded protein response | inhibition, % at 10 µM | AID 2732 | 3.8% of 220,000 active | CHO-K1 CHOP-promoter luciferase, tunicamycin-induced, 15-18 h;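 active means compounds that reduced the stress-induced luciferase reporter signal by more than about 70% of percent inhibition, limit read from the data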;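 further: 0% = tunicamycin plus vehicle and 100% = wells without tunicamycin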
# Peg3 prom inh: reduces Peg3 promoter-driven luciferase expression in HeLa | HeLa PEG-Prom luciferase reporter, luminescence, overnight | AID 588405 | inhibition, % at 20 µM | 1.7% of 360,000 active;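 active means inhibition of at least 50% at 20 µM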
# Active calls of the source: *; ? = inconclusive; nt = no result given.
SMILES,CF NFkB inh,KKLEB tox,HIF-2a inh,TRPM1 prom inh,CHOP inh,Peg3 prom inh
COc1ccc(CCC(=O)OCC(=O)NC2CCCC2)cc1OC,-3,1,9,nt,nt,5
COCCn1c(SCC(=O)Nc2cccnc2Cl)nc2cc(Cl)ccc2c1=O,-19,-5,18,11,nt,23
NC1=NC[C@H](c2ccccc2)N1CCc1cc(C(F)(F)F)cc(C(F)(F)F)c1,-4,0,9,34,20,98*
COc1ccc([C@@H]2CC(=O)c3c(O)cc(O)cc3O2)cc1O,22,-5,-62,-47,nt,-173
CCN1C[C@@H]2[C@@H]3C(=O)N(C)C(=O)[C@@H]3[C@](C)(C1=O)N2C(=O)c1ccc(F)cc1,-6,-2,-1,3,nt,-4
O=c1c2ccccc2nc(/C=C/c2ccc(O)cc2)n1CCc1ccccc1,10,-4,-72,-8,74*,46
CCCC(=O)Nc1cc(-c2nnc(OC)c3ccccc23)ccc1N1CCCCC1,nt,nt,nt,nt,72*,nt
CC(C)(C)c1cc(NC(=O)C2(C)CCN2C(=O)C2(c3ccccc3)CCCC2)no1 (stereo unspecified),23,11,10,nt,nt,20
COC(=O)CC/C(C)=N\Nc1ccc([N+](=O)[O-])cc1[N+](=O)[O-],-17,4,4,5,75*,14
COc1cccc2c1C(=O)O/C2=C/c1ccc2c(c1)OCO2,42,-73*,-191,-5,85*,-31
C[C@H](CO)N1C[C@H](C)[C@@H](CN(C)C(=O)CN2CCOCC2)Oc2ncc(-c3cncnc3)cc2C1=O,-10,6,10,nt,nt,-1
O=C(/C=C/c1cccnc1)c1ccccc1O,-16,-2,14,0,-66,12
O=C(Nc1ccc(F)cc1)C(c1ccccc1)N1CCN(c2ccncc2)CC1 (stereo unspecified),nt,nt,-24,nt,nt,nt
BrC(/C=N/Nc1nc(N2CCOCC2)nc(N2CCOCC2)n1)=C/c1ccccc1,-20,12,9,-7,82*,8
CCN1CCN(c2cc(C)c3cc(NC(=S)N4CCN(c5ccccc5)CC4)ccc3n2)CC1,10,-6,9,50,20,41
Clc1ccc2oc3c(Cl)ncnc3c2c1,20,-15,18,77*,-108,84*
O=C(Nc1ccc(-c2nc3ccccc3s2)c(O)c1)C1=COCCO1,-6,-11,-231,-37,72*,-318
C=CCC[C@@H](Cc1ccc(F)cc1)C(=O)OC[C@H](Cc1c[nH]c2ccccc12)NC(=O)[C@H](CC=C)CC(=O)N(CCO)Cc1ccccc1,2,2,-21,17,nt,64*
CCn1c(=O)c(C(=O)CN2c3ccccc3CC2C)c(N)n(Cc2ccccc2)c1=O (stereo unspecified),4,1,16,0,87*,13
CC1CCCN(CCCNC(=O)c2ccc3c(c2)N(Cc2ccc(F)cc2)C(=O)c2ccccc2S3=O)C1 (stereo unspecified),-10,0,7,8,nt,14
CCc1ccc(C2=CSC3=NCCN23)cc1,5,7,22,-5,nt,-6
O=C1c2ccccc2C(=O)c2c1ccc(C(=O)N1CCCCC1)c2NCCO,10,-11,-1,25,41,24
CN(C)CCCN(C(=O)c1ccco1)c1nc2ccc(Br)cc2s1,-9,-14,-64,-27,1,51*
Clc1ccc2ccc3cccnc3c2n1,-27,-4,-28,-5,nt,-24
O=C(CSCc1cccc(Cl)c1)Nc1ccccc1-c1ccccc1,-1,2,23,-17,62,26
SMILES,CF NFkB inh,KKLEB tox,HIF-2a inh,TRPM1 prom inh,CHOP inh,Peg3 prom inh
C[C@H]1COC2=C1C(=O)C(=O)c1c2ccc2c1CCCC2(C)C,57*,-3,-50,84*,-8,48
C=CCn1c(SCC(=O)NC(=O)NCc2ccco2)nc2sc(CC)cc2c1=O,-10,0,14,10,83*,2
CCN(CC)CCOc1ccc(-c2c(C)c3c(ccc4ccccc43)oc2=O)cc1,7,-4,-20,nt,nt,-4
CC(C)CC(N)c1csc(Nc2ccc(C(F)(F)F)cn2)n1 (stereo unspecified),17,-20,-11,nt,nt,102*
COc1ccccc1NC(=S)NC(=O)CCCOc1ccc(Cl)cc1Cl,-5,2,8,1,77*,14
COC(=O)N/N=C/c1cc(Br)ccc1O,8,-2,-11,14,24,-13
CC(=O)COc1ccc2c(-c3cccc([N+](=O)[O-])c3)cc(=O)oc2c1,-16,4,11,9,6,-4
CNC(=O)[C@H]1O[C@@H](n2cnc3c(NCc4cccc(I)c4)ncnc32)C(O)[C@H]1O (stereo partly specified),nt,nt,nt,nt,18,nt
O=C(NCC12CC3CC(CC(C3)C1)C2)c1cc2n(n1)C(C(F)(F)F)CC(c1ccco1)N2 (stereo unspecified),20,-2,14,20,102*,16
CC1CCc2nc(N)c(C#N)c(-c3cccnc3)c2C1 (stereo unspecified),69*,-5,13,4,47,31
NC(=O)N/N=C/c1ccc(-c2cccc(C(F)(F)F)c2)o1,8,-2,-102,-18,36,-79
COc1ccccc1NC(=O)Nc1nc(C(N)Cc2ccccc2)cs1 (stereo unspecified),4,3,-6,nt,nt,60*
COc1ccccc1C(C(=O)c1ccccc1)c1ccc2ccccc2c1 (stereo unspecified),nt,nt,-6,nt,nt,nt
Cc1noc(C)c1COC(=O)c1ccccc1NC(=O)c1ccco1,-6,5,6,1,48,15
CN(C(=O)c1cccc(NC(=O)Cc2ccc(NC(=O)C3CCCN(S(=O)(=O)c4cccc([N+](=O)[O-])c4)C3)cc2)c1)C1CCCCC1 (stereo unspecified),8,0,2,16,nt,21
O=C(NC1CCCCC1)C(c1cccc2ccccc12)n1c(=O)c(-c2ccco2)nc2ccccc21 (stereo unspecified),nt,nt,18,nt,nt,nt
c1ccc2c(NCCc3c[nH]c4ccccc34)c3ccccc3nc2c1,-124,-30,44*,88*,nt,99*
COc1ccc(NC(=O)c2cc3n(n2)C(C(F)(F)F)CC(c2ccco2)N3)cc1 (stereo unspecified),20,2,11,2,48,6
COc1cccc(CNc2ccc(Br)cn2)c1O,-2,-17,-225,-73,8,-169
Cc1nn(CCCC(=O)NCCc2ccccc2)c(=O)c2nccn12,-33,0,1,-2,nt,2
C#CCOCCOCCOCCNc1nc(N2CCN(C(=O)CCCCCCCCCCNC(=O)Cn3cc(C[C@@H](C)O)nn3)CC2)nc(N2CCN(C(=O)CCCCCCCCCCNC(=O)[C@H](CCCCN)n3cc(C[C@@H](C)CC)nn3)CC2)n1,10,-23,4,83*,nt,99*
CCOc1ccc(C(C(=O)NC2CCCCC2)N(C(=O)Cc2cccs2)c2ccc(-n3cnnn3)c(OC)c2)cc1 (stereo unspecified),4,-30,20,6,84*,13
CCOC(=O)c1c(C)oc(=O)c(CC)c1O,10,-13,9,nt,nt,1
CC(C)Cc1nnc(NC(=O)CCS(=O)(=O)c2ccc(Cl)cc2)s1,35,-4,0,7,nt,15

# Compound activity as filed in PubChem BioAssay.
